Screening results (PubChem)
Shiga inhibitor – blocks Shiga toxin action in Vero cells | 290,000 tested, 9.2% active | Vero cells, Shiga toxin protein synthesis inhibition reporter | inhibition, % at 38.7 µM; in the data active = inhibition mostly above about 28%, no sharp cut-off; inactive = mostly below about 43%
Pf growth 96h – inhibits malaria parasite growth, 96 h. P. falciparum luciferase reporter growth, 96 h. Potency, µM (series often up to 28.7 µM), actives largely listed as inhibitors. 320,000 tested, 6.9% active
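Delayed-death screen, second-generation endpoint: infected erythrocytes, 2% hematocrit, 0.05% parasitemia final; 96 hours at 37 C, 5% CO2; luciferase detection reagent; luminescence decrease equals reduced growth.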
CHX counter – counter-screen for Shiga toxin inhibitors: cycloheximide protein synthesis inhibition; 300,000 tested, 12% active; cell reporter, cycloheximide protein synthesis inhibition counterscreen; max response, %; in the data active = max response mostly above about 13%, no sharp cut-off; inactive = mostly below about 14%; also: read at 38.3 µM for the half of the compounds with a filed dose
LmPK inhibitor – blocks Leishmania mexicana pyruvate kinase activity. Q27686. purified LmPK, Kinase-Glo ATP luminescence, 1 h. Potency, µM (doses to about 57.5 µM), actives largely listed as inhibitors. 290,000 tested, 0.37% active. AID 1721
Target sequence (Q27686 whole entry, looked up): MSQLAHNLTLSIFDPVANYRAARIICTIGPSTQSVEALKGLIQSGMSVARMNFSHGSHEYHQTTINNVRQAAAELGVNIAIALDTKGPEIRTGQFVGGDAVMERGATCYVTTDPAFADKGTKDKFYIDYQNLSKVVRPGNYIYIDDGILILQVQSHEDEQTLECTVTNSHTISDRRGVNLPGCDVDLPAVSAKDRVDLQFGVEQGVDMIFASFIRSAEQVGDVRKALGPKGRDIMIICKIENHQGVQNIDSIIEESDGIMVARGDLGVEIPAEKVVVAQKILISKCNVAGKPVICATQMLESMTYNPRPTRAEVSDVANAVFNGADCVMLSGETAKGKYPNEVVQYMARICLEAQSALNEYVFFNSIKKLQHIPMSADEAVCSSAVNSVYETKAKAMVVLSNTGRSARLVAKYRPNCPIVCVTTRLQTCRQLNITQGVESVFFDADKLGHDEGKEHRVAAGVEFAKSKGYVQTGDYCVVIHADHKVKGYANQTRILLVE
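0.1 nM LmPK, 0.5 mM PEP, 0.1 mM ADP; 50 mM imidazole pH 7.2, 7 mM MgCl2, 50 mM KCl; 1 h RT. Kinase-Glo luminescence readout, normalized to no-enzyme (full inhibition) and uninhibited wells.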
Pf growth 48h – inhibits P. falciparum growth in the first generation, 48 h. P. falciparum luciferase growth in erythrocytes, 48 h. Potency, µM (highest dose often 28.7 µM), hits mostly inhibitors. 310,000 tested, 5.9% active
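Luminescence readout; reporter = integrated firefly luciferase in P. falciparum. RBC culture at 2% hematocrit, 0.1% parasitemia final, 37 C/5% CO2; decreased signal taken as growth inhibition.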
Numbers stand for hits; - = inactive; ? = inconclusive; . = no result given; ! = a repeat was not active. Rows were chosen to be rich in hits. Some 22% of all compounds tested hit in one or more screens of this group. Unless noted, calls follow the shape of the dose curve; as a rule, active = well fitted inhibition curve with a large enough effect; inconclusive = small, poorly fitted or top-dose-only effect, or another doubt; inactive = no such curve, though single readings can be large or run the other way.

SMILES	Shiga inhibitor	Pf growth 96h	CHX counter	LmPK inhibitor	Pf growth 48h
COc1cccc(CNC(=O)C2CCCN(S(C)(=O)=O)C2)c1 (configuration not stated)	-	-	-	-	-
S=c1[nH]nc(CSCc2ccccc2Cl)n1-c1ccccc1	-	?	-	13µM	?
Cc1nc2cc(NC(=O)Nc3nccs3)ccc2n1C	35.2	.	21.6	-	-
Cc1cc(C(=O)NNC(=O)c2sccc2C)c(C)o1	.	-	.	.	-
CNC(=O)c1ccc(=O)n(Cc2cccc(C(F)(F)F)c2)c1	-	-	-	-	2.9µM
Cc1cc2ccccc2nc1Br	-	-	-	-	-
Cc1cccc(NC(=O)C(=O)NCC2CCCN2S(=O)(=O)c2ccccc2)c1 (configuration not stated)	.	-	.	.	-
CC(C)c1ccccc1-n1c(SCC(=O)N2CCN(c3ccccc3)CC2)nnc1-c1cccnc1	-	8.3µM	-	-	?
O=C(COCc1cc(-c2ccc3c(c2)OCO3)on1)N1CCCCC1	76	-	68	-	-
Cc1ccc(-n2c(C)cc(/C=C3/C(=O)NC(=O)N(C)C3=O)c2C)cc1	-	-	-	-	-
O=C(O)CC(c1ccc(C(F)(F)F)cc1)N1Cc2ccccc2C1=O (configuration not stated)	-	-	-	-	-
COC(=O)c1sc2nc(SCc3ccccc3C)n(N)c(=O)c2c1C	-	?	-	-	-
COC(=O)C/C=C/[C@@H](C)[C@@H](/C=N/O[C@H](C)c1cn([C@@H]2COC[C@H]2O)nn1)NS(=O)(=O)c1ccc(C)cc1	-	-	-	-	?
COCCNC(=O)C(c1ccc(C)o1)N(Cc1ccc(OC)cc1)C(=O)Cn1nnc2ccccc21 (configuration not stated)	-	?	-	-	.
O=C(CSc1nc2ccccc2[nH]1)NCc1ccc2c(c1)OCO2	-	4.1µM	-	-	-
O=C(Cc1ccc(Cl)cc1Cl)NCc1cccnc1	-	-	-	-	-
CCO[C@H]1OC(C(=O)N2CCN(C)CC2)=C[C@@H](c2ccc3c(c2)OCO3)[C@@H]1CCCO	-	?	-	-	-
Cc1ccc(C)c(C(=O)Nc2ccncc2)c1	.	2.1µM	-	-	?
CC12CN3CC(C)(CN(C1)C3c1ccc3c(c1)OCO3)C2=O (configuration not stated)	-	-	-	-	-
CN1CCC(N(C)C(=O)c2cc(=O)c3ccccc3o2)CC1	-	-	-	-	-
N/C(=N\c1nc2ccccc2o1)NC(=O)c1ccccc1Br	80.5	-	32.7	-	-
Cc1cc(C)cc(Nc2ccc(C(=O)O)cc2N)c1	48.2	-	51.7	-	-
CC1CC(C)CN(C(=O)CSc2nc(N)cc(=O)[nH]2)C1 (configuration not stated)	-	-	-	-	-
C=CCn1c(O)c(N=NC(=S)Nc2ccc(OC)c(Cl)c2)c2ccccc21	-	-	-	-	3.7µM
COC(CNC(=O)CCc1c(C)nc2c(c(C)nn2-c2ccc(C)cc2)c1C)OC	-	-	-	-	2.62µM
SMILES	Shiga inhibitor	Pf growth 96h	CHX counter	LmPK inhibitor	Pf growth 48h
CN1CCC(=C2c3ccccc3C=Cc3ccccc32)CC1	-	?	-	-	12µM!
COc1ccc(/C=C2\CC/C(=C\c3ccc(OC)c(OC)c3)C2=O)cc1OC	-	?	-	-	-
COc1ccc(C(CC(=O)c2ccc(C)cc2)Nc2ccc([N+](=O)[O-])cc2)cc1 (configuration not stated)	-	?	28	-	-
COc1ccc(-c2nnn(CC(=O)N3CCN(c4ccc(F)cc4)CC3)n2)cc1	-	-	-	-	-
COc1ccc(CN(C)S(=O)(=O)c2nnc(NC(=O)c3cccc(F)c3)s2)cc1	-	-	-	-	-
Cc1nnc2ccc(-c3ccc(NC(=O)Cc4cccs4)cc3)nn12	-	9.3µM	-	-	-
Cc1nc(NC(=O)C2CCCC2)sc1Cc1ccc2c(c1)OCO2	-	?	22	-	?
Cc1ccc(NC(=O)CSCc2cc(=O)n3ccsc3n2)cc1	-	?	-	-	-
O=C(COc1ccc(Cl)cc1)Nc1ccc2c(c1)nc1n2CCOC1	-	?	-	-	-
O=[N+]([O-])c1cccc(P(=O)(O)c2cccc([N+](=O)[O-])c2)c1	-	-	-	-	-
O=C(NC1(Cc2ccccc2)CCN(CCCc2ccccc2)C1=O)c1ccccc1 (configuration not stated)	.	-	.	.	?
